From paper PMC10668032, “Altered binding affinity of SIX1-Q177R correlates with enhanced WNT5A and WNT pathway effector expression in Wilms tumor”
In all, about 33,000 sequences were measured (“e-score”: median about -0.053, highest 2% from about 0.38 on). The list comes from a sample in which the highest values are over-represented; it also holds similar and randomly drawn sequences.

target: T1, SIX1 homeodomain (reference allele) (human, UniProt Q15475 108-198); assay: universal protein binding microarray; Universal all-10-mer PBM (8x60K, AMADID 030236), 300 nM GST-tagged protein, Alexa Fluor 488 anti-GST; buffer, salt, pH and temperature not stated (as in Berger); high values mean tight binding; details: protein: ivt; tags: N-terminal GST; dsDNA, one strand shown
T1 sequence: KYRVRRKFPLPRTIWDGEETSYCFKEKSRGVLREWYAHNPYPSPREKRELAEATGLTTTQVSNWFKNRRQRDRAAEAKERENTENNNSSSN
Outline: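 After in vitro transcription/translation, GST-tagged homeodomains were quantified against a recombinant GST standard curve by anti-GST western blot. They were then placed in duplicate at 300 nM final concentration on universal 'all 10-mer' protein binding microarrays of 8×60K format.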

Sequence	binding signal
GATACACA	0.3539 ± 0.00325 E-score
ATCATACG	0.269 ± 0.0223 E-score
GTATACGA	0.308 ± 0.0266 E-score
ACCGATAC	0.453 ± 0.017 E-score
GATCGTTA	0.198 ± 0.00351 E-score
ATATCTCC	0.424 ± 0.0218 E-score
AGTGATAT	0.451 ± 0.0283 E-score
ATGTGATA	0.392 ± 0.0638 E-score
TACCCGGA	0.332 ± 0.00363 E-score
TCCGATCA	0.212 ± 0.00764 E-score
AATAGTAT	0.251 ± 0.0966 E-score
GAATACGA	0.24 ± 0.0047 E-score
ATATCGCG	0.422 ± 0.0273 E-score
CATCTAAG	0.178 ± 0.0937 E-score
CGATACAA	0.288 ± 0.0425 E-score
CGCATCGA	0.208 ± 0.103 E-score
GACACACC	0.165 ± 0.101 E-score
GGCGATAC	0.4435 ± 0.00237 E-score
GAGATCAA	0.31 ± 0.0391 E-score
GCATATAA	0.175 ± 0.0587 E-score
ACAGTATA	0.287 ± 0.0542 E-score
GGCTAATA	0.201 ± 0.0383 E-score
ATATGTAG	0.151 ± 0.0301 E-score
AATGATCG	0.152 ± 0.117 E-score
CGGTGTAA	0.257 ± 0.00735 E-score

Sequence	binding signal
TATCCTAA	0.238 ± 0.0642 E-score
ATGATCCG	0.452 ± 0.00636 E-score
AGATCAAT	0.3827 ± 0.00302 E-score
GAAATATC	0.262 ± 0.0623 E-score
ATCTGGCC	0.181 ± 0.0229 E-score
AGACCGGA	0.157 ± 0.0691 E-score
CTAGTATC	0.388 ± 0.0365 E-score
CGTCTCAA	0.286 ± 0.0622 E-score
CAGATCTG	0.216 ± 0.124 E-score
CACCGATC	0.305 ± 0.0428 E-score
ATAGCATA	0.218 ± 0.00716 E-score
CATCCTGA	0.169 ± 0.0388 E-score
GATTATAC	0.34 ± 0.0371 E-score
CATATTAC	0.219 ± 0.0138 E-score
TAATATAA	0.257 ± 0.0514 E-score
GGTGTTGA	0.258 ± 0.0174 E-score
ATATGCCG	0.211 ± 0.0327 E-score
CAGTGATA	0.417 ± 0.0231 E-score
CCCACTGA	0.191 ± 0.0775 E-score
ATCCTCTC	0.264 ± 0.0756 E-score
CGATCCCC	0.437 ± 0.041 E-score
CGAGGATA	0.384 ± 0.0112 E-score
TGGATCCA	0.295 ± 0.0443 E-score
CACACCTC	0.267 ± 0.0486 E-score
TATCGATA	0.342 ± 0.0612 E-score

Sequence	binding signal
GATCAACA	0.281 ± 0.0353 E-score
ATCTACTG	0.22 ± 0.0235 E-score
AGTGTCAA	0.168 ± 0.0652 E-score
AGTGTATC	0.43 ± 0.00296 E-score
GGATGGGA	0.195 ± 0.0444 E-score
TATACCGA	0.339 ± 0.026 E-score
GAACGATC	0.236 ± 0.00301 E-score
CACAGATC	0.277 ± 0.0367 E-score
AGTATATG	0.207 ± 0.0381 E-score
CATATCCA	0.348 ± 0.0227 E-score
ATACACGC	0.328 ± 0.00888 E-score
ACGGTATA	0.309 ± 0.0298 E-score
TATACATA	0.246 ± 0.0104 E-score
GATCAAGC	0.312 ± 0.00728 E-score
ATACCGAT	0.3532 ± 0.00127 E-score
GACTGATA	0.4 ± 0.0302 E-score
ATACCTCG	0.342 ± 0.0353 E-score
CGTATATC	0.336 ± 0.0303 E-score
ATACTAAG	0.209 ± 0.0591 E-score
CATTGCGG	0.222 ± 0.028 E-score
CGACTATC	0.246 ± 0.0396 E-score
CGATCCAC	0.375 ± 0.0695 E-score
GATACCAC	0.462 ± 0.0103 E-score
TATATCAA	0.361 ± 0.0752 E-score
CGATGATC	0.379 ± 0.019 E-score

Sequence	binding signal
GTATCCAA	0.421 ± 0.0174 E-score
AGCTATAT	0.2 ± 0.0474 E-score
AGATCTCG	0.214 ± 0.0497 E-score
AATGATCC	0.424 ± 0.011 E-score
CCGCCTGA	0.228 ± 0.0274 E-score
CACCCGGA	0.276 ± 0.0383 E-score
AGATCAAG	0.232 ± 0.0888 E-score
ATACGCAC	0.254 ± 0.00836 E-score
GTTATACA	0.151 ± 0.064 E-score
TAGGTATA	0.382 ± 0.0292 E-score
CGGATTCC	0.247 ± 0.00447 E-score
ATCGGGTG	0.32 ± 0.0738 E-score
ATATGCGC	0.27 ± 0.0371 E-score
CGTATACG	0.317 ± 0.065 E-score
CGAGGGTA	0.159 ± 0.0143 E-score
ATCCCGGG	0.345 ± 0.0141 E-score
CGTTAGTA	0.194 ± 0.00764 E-score
ATACCTAG	0.392 ± 0.0316 E-score
TACTGATA	0.418 ± 0.0125 E-score
ACACCCCC	0.3856 ± 0.00209 E-score
CGGGACAC	0.153 ± 0.0127 E-score
GATAGTTA	0.153 ± 0.035 E-score
ATCGGCTG	0.167 ± 0.0425 E-score
ACGGGTAT	0.435 ± 0.0111 E-score
ATCATAAG	0.286 ± 0.0333 E-score

Sequence	binding signal
CGCGGATC	0.365 ± 0.0314 E-score
GGGATCGA	0.385 ± 0.0533 E-score
ATCCAAGC	0.169 ± 0.0665 E-score
GCGGATTA	0.318 ± 0.0316 E-score
GCTATATA	0.2534 ± 0.00173 E-score
GTGTCCGA	0.217 ± 0.0111 E-score
ATATGACG	0.227 ± 0.0466 E-score
AATACTCA	0.255 ± 0.0524 E-score
ATATATCG	0.372 ± 0.0566 E-score
GATCTAGC	0.215 ± 0.0211 E-score
GATACTCC	0.45 ± 0.00694 E-score
CGGATGAG	0.183 ± 0.049 E-score
CCGATAGG	0.348 ± 0.0522 E-score
GATGCGGA	0.199 ± 0.0357 E-score
GGAGACAC	0.219 ± 0.0128 E-score
GCTGATCC	0.425 ± 0.0138 E-score
AACGGTAT	0.234 ± 0.0543 E-score
ACGTATCA	0.474 ± 0.0189 E-score
AAGATATT	0.214 ± 0.124 E-score
CAGATAAC	0.191 ± 0.0157 E-score
ATCCGATA	0.466 ± 0.00646 E-score
CCTATCCG	0.316 ± 0.0172 E-score
CTTAGATC	0.158 ± 0.00598 E-score
CCCCGCGA	0.229 ± 0.018 E-score
ACAGTATC	0.402 ± 0.0345 E-score

Sequence	binding signal
CCCGATCC	0.366 ± 0.0566 E-score
CGATTAAA	0.156 ± 0.0382 E-score
GACACCAC	0.439 ± 0.0198 E-score
AGGCGATA	0.357 ± 0.00753 E-score
GATCACGC	0.317 ± 0.0237 E-score
CATCCTAC	0.157 ± 0.0313 E-score
ATACAACG	0.152 ± 0.0326 E-score
ATCCCCGA	0.368 ± 0.0273 E-score
AGATCGGC	0.216 ± 0.0174 E-score
ATACTAAC	0.243 ± 0.00453 E-score
ATATCCAA	0.358 ± 0.01 E-score
AGTATAGA	0.195 ± 0.0499 E-score
CGTAATCC	0.276 ± 0.00776 E-score
CGTTATAC	0.204 ± 0.0355 E-score
CCGATATA	0.333 ± 0.0187 E-score
ACCTATCG	0.236 ± 0.0191 E-score
ATGGTGTA	0.305 ± 0.00747 E-score
ATCCCGGC	0.173 ± 0.0398 E-score
AAATACCG	0.178 ± 0.0267 E-score
CGGGTGTA	0.265 ± 0.0586 E-score
AATGGGAT	0.213 ± 0.0227 E-score
GGTGTAAC	0.309 ± 0.00742 E-score
AGATAGTC	0.172 ± 0.0352 E-score
ATCGCCGA	0.19 ± 0.0306 E-score
AGGTGGAT	0.305 ± 0.034 E-score

Sequence	binding signal
CATCCGGC	0.226 ± 0.0528 E-score
CCCTCATC	0.176 ± 0.0843 E-score
GCAGATAC	0.3749 ± 0.000573 E-score
AAAAGTAT	0.204 ± 0.154 E-score
CCCATCCG	0.191 ± 0.101 E-score
GGATCACC	0.438 ± 0.0243 E-score
ATCGGATG	0.252 ± 0.00376 E-score
GGATAAAA	0.166 ± 0.106 E-score
AACGGATA	0.421 ± 0.0091 E-score
CACTGATA	0.404 ± 0.0311 E-score
CCGGGATC	0.375 ± 0.0348 E-score
CTCGTATA	0.161 ± 0.055 E-score
ACGCGATA	0.316 ± 0.0166 E-score
GATAAAAC	0.164 ± 0.00658 E-score
GACAGATC	0.286 ± 0.0143 E-score
ATACGGAT	0.4254 ± 0.00356 E-score
GAACTATC	0.23 ± 0.0598 E-score
CAGAGATA	0.27 ± 0.0194 E-score
GATCCATC	0.364 ± 0.0371 E-score
ATCCGCTG	0.305 ± 0.0121 E-score
GCATACCC	0.289 ± 0.0463 E-score
GATCGGCC	0.255 ± 0.03 E-score
TATTATGA	0.207 ± 0.134 E-score
CGGATGTA	0.151 ± 0.0426 E-score
ATCTCCCA	0.238 ± 0.0314 E-score

Sequence	binding signal
AGGATATG	0.421 ± 0.00759 E-score
ATCACATG	0.269 ± 0.0277 E-score
GGTATACC	0.464 ± 0.0068 E-score
ACGGATGA	0.211 ± 0.0174 E-score
CCCCTTCC	0.164 ± 0.0967 E-score
ATAGCCAT	0.218 ± 0.0172 E-score
AGCATGAT	0.2 ± 0.0238 E-score
ATCACTCA	0.335 ± 0.0213 E-score
ATACGATG	0.277 ± 0.0162 E-score
AACGATAG	0.175 ± 0.0167 E-score
AACCTATC	0.246 ± 0.0031 E-score
CGATCCCA	0.346 ± 0.0579 E-score
CTACTGTA	0.165 ± 0.0781 E-score
ATCACCCG	0.397 ± 0.0282 E-score
AGATACCG	0.37 ± 0.00507 E-score
CCGGATTA	0.351 ± 0.0231 E-score
CATGATCA	0.177 ± 0.0294 E-score
ATCAAAAA	0.153 ± 0.0897 E-score
CGAGTATA	0.29 ± 0.0819 E-score
CAATACCC	0.387 ± 0.00788 E-score
ATACCGCA	0.4061 ± 0.00272 E-score
ATGGATCC	0.362 ± 0.0547 E-score
GATCATCC	0.41 ± 0.0124 E-score
ACCTTATA	0.17 ± 0.0678 E-score
GCAGTATA	0.205 ± 0.0152 E-score

Sequence	binding signal
AGGGGGTA	0.294 ± 0.0383 E-score
ACGTATCC	0.377 ± 0.0283 E-score
CATGGTGA	0.225 ± 0.035 E-score
TAGATACA	0.25 ± 0.019 E-score
CGCGGATA	0.3882 ± 0.00207 E-score
AGTACACC	0.209 ± 0.0287 E-score
ATACCGTG	0.384 ± 0.0192 E-score
GACACCTC	0.3967 ± 0.00186 E-score
CGTATTAA	0.222 ± 0.0926 E-score
ACGGTGTA	0.255 ± 0.00781 E-score
ACCATCCG	0.23 ± 0.0704 E-score
AGGTGTTG	0.2361 ± 0.00141 E-score
CACACCCC	0.26 ± 0.0792 E-score
ACATCCGG	0.174 ± 0.064 E-score
AGTTAATC	0.182 ± 0.0377 E-score
GAAGGATA	0.268 ± 0.0478 E-score
ACACCTCA	0.24 ± 0.0368 E-score
ATCAGCTG	0.154 ± 0.0485 E-score
GAATAATA	0.226 ± 0.111 E-score
